Measured values taken from PubChem BioAssay AID463193 (University of Pittsburgh Molecular Library Screening Center, 2010).
Hit rate of the full screen: of about 190,000 compounds, about 1,900 (1%) were called active.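 The calls were made as follows: active = percentage of spot-positive cells more than 3 SD above its plate mean, without a fluorescence outlier flag or 80% toxicity; inconclusive = no clear call, values can overlap the other calls; inactive = the rest.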 For the sample, actives were picked, then their nearest neighbours and some compounds at random.

Test: autophagy modulators in MEF cells, primary screen, imaging, high-content, MEF GFP-LC3 (AID 463193);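 as to % cells with GFP-LC3 spots: spot-positive cell cutoff set from DMSO-treated cells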;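 as to toxicity: cell loss after 18 h compound exposure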
Settings: MEF GFP-LC3 puncta imaging, at 10 µM; % cells with GFP-LC3 spots: stronger effect = higher value; toxicity: measured here: cell loss, nuclei count

| Structure (SMILES) | % cells with GFP-LC3 spots | toxicity |
| --- | --- | --- |
| O=C(Cc1ccccc1)NNS(=O)(=O)c1ccc([N+](=O)[O-])cc1 | 5.31% (inactive) | -4.08% |
| O=C1Nc2ccccc2C12Nc1ccccc1S2 (centres undefined) | 6.3% (inactive) | -0.645% |
| COCCCNCCOCCOc1ccc(Cl)cc1Br | 5.65% (inactive) | 4.08% |
| O=C(Nc1ccc2oc(-c3ccc4ccccc4c3)nc2c1)c1cccs1 | 3.28% (active) | -13.1% |
| Cc1ccc(N2CCN(S(=O)(=O)N(C)C)CC2)cc1Cl | 10.8% (inactive) | 7.23% |
| Cc1cccc(OCCNC(=S)NC(=O)c2cccnc2)c1 | 4.78% (inactive) | 1.96% |
| C=CCn1c(CCNC(=O)c2ccccc2F)nnc1SCC(=O)Nc1ccc(OC)cc1 | 1.65% (inactive) | 10.4% |
| COc1ccc(Nc2nc(-c3ccccc3)cs2)cc1 | 11.9% (inactive) | -34.3% |
| Nc1ccc(Nc2ccccc2)cc1 | 3.14% (inactive) | 23.3% |
| COc1cccc(NC(=O)C(C)Oc2ccccc2)c1 (centres undefined) | 5.6% (inactive) | 4.79% |
| Cc1cc(C)c(S(=O)(=O)NCCCN2CCOCC2)cc1Br | 19.8% (active) | 9.5% |
| COc1ccc(OC)c(C(=O)c2ccc(C(=O)N3CCN(Cc4csc(C)n4)CC3)cc2)c1 | 1.64% (inactive) | 6.76% |
| O=C(c1cccc(C(=O)N2CCc3ccccc32)n1)N1CCc2ccccc21 | 7.33% (inactive) | 25.5% |
| CCOC(=O)c1cc(NC(=O)c2ccc(Cl)cc2)c(=O)oc1-c1ccccc1 | 15.9% (active) | -0.561% |
| COc1cc(/C=C/C2=CC(C)(C)NC(=S)N2)cc(OC)c1OC | 1.56% (inactive) | 6.84% |
| CN(C)c1ccc(NC(=O)CSc2n[nH]c(-c3ccco3)n2)cc1 | 5.18% (inactive) | -4.21% |
| CC(=O)c1sc(NC(=O)CCCOc2ccccc2C)nc1C | 7.71% (inactive) | 7.95% |
| N=c1c2c(-c3ccccc3)c(-c3ccccc3)n(Cc3ccccc3)c2ncn1CCCO | 32% (active) | 9.38% |
| O=C(Cn1cnc2c(nnn2Cc2ccc(F)cc2)c1=O)NCc1ccc2c(c1)OCO2 | 2.36% (inactive) | -2.24% |
| CCN1C(=O)/C(=C2/Sc3ccccc3N2CCCS(=O)(=O)O)SC1=S | 1.02% (inactive) | -10.6% |
| COc1ccc(C(CC(=O)Nc2ccc(C)cc2)NC(=O)C(F)(F)F)cc1 (centres undefined) | 6.89% (inactive) | -5.77% |
| CCN(CC)C(=O)CN(c1cccc([N+](=O)[O-])c1)S(=O)(=O)c1ccccc1 | 0.147% (inactive) | 2.32% |
| Oc1c(CN2CCN(c3ccc(F)cc3)CC2)cc(Cl)c2cccnc12 | 52% (active) | 33.9% |
| CCCOC(=O)c1[nH]c2c(c1C)C(=O)CC(c1cc(OC)c(OC)c(OC)c1)C2 (centres undefined) | 12.1% (inactive) | 15.9% |
| Cc1c(/C=N\NC(=O)c2cc3ccccc3o2)c2ccccc2n1C | 7.46% (active) | 40.9% |
| CCOc1cc(NC(=O)c2ccccn2)c(OCC)cc1NC(=O)c1ccc(OC)cc1 | 2.17% (inactive) | 23.7% |

| Structure (SMILES) | % cells with GFP-LC3 spots | toxicity |
| --- | --- | --- |
| C=C1c2cc(CC)ccc2NC(=O)N1c1ccc(C)cc1 | 1.08% (inactive) | -2.35% |
| CCOC(=O)c1sc(NC(=O)CSc2nc(O)c(Cc3ccccc3)c(=O)[nH]2)nc1C | 4.28% (inactive) | -1.5% |
| CN1CCN(CC(=O)Nc2sc3c(c2C#N)CCC(C(C)(C)C)C3)CC1 (centres undefined) | 41.9% (active) | 29.1% |
| COC(=O)c1ccc(C(=O)OC)c(NC(=S)N2CCN(c3cc(Cl)ccc3C)CC2)c1 | 12.5% (inactive) | 21.9% |
| Cc1cc(C)c2c(n1)nn1c(-n3ccnc3)cc(C)nc21 | 2.18% (inactive) | 8.53% |
| O=C(/C=C/c1ccc(F)cc1)Nc1cccc(S(=O)(=O)Nc2cccc(C(F)(F)F)c2)c1 | 3.21% (inactive) | 11.4% |
| Cc1ccc(CC(=O)Nc2ccc(OC(F)F)c(Cl)c2)cc1C | 6.36% (inactive) | -11.9% |
| COc1ccc(NC(=O)C(Br)C(C)C)cc1 (centres undefined) | 14.9% (inactive) | 8.32% |
| Cc1ccc(C(=O)NCC2CCCO2)o1 (centres undefined) | 12.6% (inactive) | -1.73% |
| CCNC(=O)COc1cc(C)c(Br)c(C)c1 | 22.5% (inactive) | 9.49% |
| CC(C)(C)NC(=O)CN(C(=O)c1csnn1)c1ccccc1-c1ccccc1 | 8.79% (active) | 5.01% |
| NC(=O)c1ccc(CN2CCC(Cc3ccccc3)CC2)cc1 | 4.13% (inactive) | 31.8% |
| N#C/C(=C(/O)Cc1cccc2ccccc12)c1nc2ccccc2s1 | 0.484% (inactive) | -0.84% |
| O=C(CSc1nc2[nH]ncc2c(=O)n1-c1ccccc1)N1CCCc2ccccc21 | 6.24% (inactive) | 17.2% |
| Fc1ccc2nc(-c3ccccc3)nc(SCc3nnc(-c4ccccc4)o3)c2c1 | 4.88% (inactive) | 16.1% |
| CCOc1ccc(/C=N/NC(N)=S)cc1 | 19.6% (active) | 21.8% |
| COc1ccc2cc(-c3[nH]ncc3CNCCn3nc(C)cc3C)ccc2c1 | 16.9% (inactive) | 22% |
| CCOc1cc(NC(=O)c2cnccn2)c(OCC)cc1NC(=O)c1ccc(C)cc1 | 16.1% (active) | -0.236% |
| O=c1c2ccccc2nnn1CSc1nnnn1-c1ccccc1 | 7.02% (inactive) | 5.05% |
| CC(=O)NC1=NN(C(C)=O)C(C)(CCS(=O)(=O)c2ccc(Cl)c(Cl)c2)S1 (centres undefined) | 9.23% (inactive) | 11.3% |
| C/C(=N\NC(=O)c1cc2c(s1)CCC(C)C2)c1cccnc1 (centres undefined) | 17.7% (inactive) | -0.909% |
| Cc1nn(C)c(Oc2ccccc2)c1[N+](=O)[O-] | 2.75% (inactive) | -3.54% |
| COc1ccc(C)c(Cn2c(-c3nonc3N)nc3ccccc32)c1 | 25% (active) | 49.2% |
| CNc1nccc(-c2ccc(Cl)cc2)c1C#N | 0.668% (inactive) | -6.73% |
| Cc1cnc(C(=O)OCC(=O)NCCCc2ccccc2)cn1 | 19.9% (inactive) | 14.4% |
| COc1cccc(C(=O)N2CCCC(CCC(=O)NCc3ccc(F)c(F)c3)C2)c1 (centres undefined) | 3.38% (inactive) | 5.82% |
